PubChem BioAssay (NCATS)
Inconclusive results are not listed. Activity calls are given as the source filed them. The call rests on the fitted dose curve; in most records, active means well fitted inhibition curve with a large enough effect; inconclusive means small, poorly fitted or top-dose-only effect; inactive means flat fitted curve, though single readings scatter.

Legend:
[1] = qHTS profiling for inhibitors of Plasmodium falciparum proliferation (AID 504749); further: nearly all actives have a fitted effect of over 60% in size;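 on activity, negative = inhibition: 0% = DMSO vehicle and full inhibition = artemisinin control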; conditions: P. falciparum in erythrocytes, SYBR Green DNA, 72 h
How it was run: (§1)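 In a 72 h erythrocytic culture (37 C, humidified, 5% CO2) at 2.5% hematocrit and 0.3% starting parasitemia, compounds were tested; SYBR Green I in detergent lysis buffer stained parasite DNA overnight.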

3D7 = experiment: as above; conditions: P. falciparum in erythrocytes, SYBR Green DNA, 72 h; series mostly up to 28.7 µM
How it was run: as §1

7G8 = experiment: as above; conditions: P. falciparum in erythrocytes, SYBR Green DNA, 72 h; series mostly up to 28.7 µM
How it was run: as §1

AA1029 = experiment: as above; conditions: P. falciparum in erythrocytes, SYBR Green DNA, 72 h; series mostly up to 28.7 µM
How it was run: as §1

AS120 = experiment: as above; conditions: P. falciparum in erythrocytes, SYBR Green DNA, 72 h; series mostly up to 28.7 µM
How it was run: as §1

ATS189 = experiment: as above; conditions: P. falciparum in erythrocytes, SYBR Green DNA, 72 h; series mostly up to 28.7 µM
How it was run: as §1

ATS95 = experiment: as above; conditions: P. falciparum in erythrocytes, SYBR Green DNA, 72 h; series mostly up to 28.7 µM
How it was run: as §1

C2A = experiment: as above; conditions: P. falciparum in erythrocytes, SYBR Green DNA, 72 h; series mostly up to 28.7 µM
How it was run: as §1

CP185 = experiment: as above; conditions: P. falciparum in erythrocytes, SYBR Green DNA, 72 h; series mostly up to 28.7 µM
How it was run: as §1

CP191 = experiment: as above; conditions: P. falciparum in erythrocytes, SYBR Green DNA, 72 h; series mostly up to 28.7 µM
How it was run: as §1

CP192 = experiment: as above; conditions: P. falciparum in erythrocytes, SYBR Green DNA, 72 h; series mostly up to 28.7 µM
How it was run: as §1

CP194 = experiment: as above; conditions: P. falciparum in erythrocytes, SYBR Green DNA, 72 h; series mostly up to 28.7 µM
How it was run: as §1

CP201 = experiment: as above; conditions: P. falciparum in erythrocytes, SYBR Green DNA, 72 h; series mostly up to 28.7 µM
How it was run: as §1

CP203 = experiment: as above; conditions: P. falciparum in erythrocytes, SYBR Green DNA, 72 h; series mostly up to 28.7 µM
How it was run: as §1

CP211 = experiment: as above; conditions: P. falciparum in erythrocytes, SYBR Green DNA, 72 h; series mostly up to 28.7 µM
How it was run: as §1

CP217 = experiment: as above; conditions: P. falciparum in erythrocytes, SYBR Green DNA, 72 h; series mostly up to 28.7 µM
How it was run: as §1

CP237 = experiment: as above; conditions: P. falciparum in erythrocytes, SYBR Green DNA, 72 h; series mostly up to 28.7 µM
How it was run: as §1

CP238 = experiment: as above; conditions: P. falciparum in erythrocytes, SYBR Green DNA, 72 h; series mostly up to 28.7 µM
How it was run: as §1

CP247 = experiment: as above; conditions: P. falciparum in erythrocytes, SYBR Green DNA, 72 h; series mostly up to 28.7 µM
How it was run: as §1

CP215 = experiment: as above; conditions: P. falciparum in erythrocytes, SYBR Green DNA, 72 h; series mostly up to 28.7 µM
How it was run: as §1

[2] = at 28.7 µM (top of the series), parasite line A
[3] = at 28.7 µM (top of the series), parasite line B
Potency means the concentration at half of the fitted maximal effect.

CCCc1nc(C(C)(C)O)c(C(=O)OCc2oc(=O)oc2C)n1Cc1ccc(-c2ccccc2-c2nn[nH]n2)cc1
inactive: activity, negative = inhibition [1, 2] -15.7% | activity, negative = inhibition [1, 3] -20.3% | Potency (3D7) | Potency (7G8) | Potency (AA1029) | Potency (AS120) | Potency (ATS189) | Potency (ATS95) | Potency (C2A) | Potency (CP185) | Potency (CP191) | Potency (CP192) | Potency (CP194) | Potency (CP201) | Potency (CP203) | Potency (CP211) | Potency (CP217) | Potency (CP237) | Potency (CP238) | Potency (CP247)

CCCCC(CC)COS(=O)(=O)O (centres undefined)
inactive: activity, negative = inhibition [1, 2] 12.8% | activity, negative = inhibition [1, 3] 12.3% | Potency (3D7) | Potency (7G8) | Potency (AA1029) | Potency (AS120) | Potency (ATS189) | Potency (ATS95) | Potency (C2A) | Potency (CP185) | Potency (CP191) | Potency (CP192) | Potency (CP194) | Potency (CP201) | Potency (CP211) | Potency (CP215) | Potency (CP217) | Potency (CP237) | Potency (CP238) | Potency (CP247)

CCCOc1cc(N)ccc1C(=O)OCCN(CC)CC
inactive: activity, negative = inhibition ([1]; at 12.8 µM (top of the series), parasite line A) -3.32% | activity, negative = inhibition ([1]; at 12.8 µM (top of the series), parasite line B) 4.44% | Potency (3D7) | Potency (7G8) | Potency (AA1029) | Potency (AS120) | Potency (ATS189) | Potency (ATS95) | Potency (C2A) | Potency (CP185) | Potency (CP191) | Potency (CP192) | Potency (CP194) | Potency (CP201) | Potency (CP203) | Potency (CP215) | Potency (CP217) | Potency (CP237) | Potency (CP238)

CCc1ccc(S(=O)(=O)O)cc1
inactive: activity, negative = inhibition [1, 2] -3.46% | activity, negative = inhibition [1, 3] 4.58% | Potency (3D7) | Potency (7G8) | Potency (AA1029) | Potency (AS120) | Potency (ATS189) | Potency (ATS95) | Potency (C2A) | Potency (CP185) | Potency (CP191) | Potency (CP192) | Potency (CP194) | Potency (CP201) | Potency (CP211) | Potency (CP215) | Potency (CP217) | Potency (CP237) | Potency (CP238) | Potency (CP247)

c1ccc2ccccc2c1
inactive: activity, negative = inhibition [1, 2] 8.79% | activity, negative = inhibition [1, 3] 4.51% | Potency (3D7) | Potency (7G8) | Potency (AA1029) | Potency (AS120) | Potency (ATS189) | Potency (ATS95) | Potency (C2A) | Potency (CP185) | Potency (CP191) | Potency (CP192) | Potency (CP194) | Potency (CP201) | Potency (CP211) | Potency (CP215) | Potency (CP217) | Potency (CP237) | Potency (CP238) | Potency (CP247)

C[C@H]1O[C@@H](O[C@H]2[C@@H](O)C[C@H](O[C@H]3[C@@H](O)C[C@H](O[C@H]4CC[C@@]5(C)[C@H](CC[C@@H]6[C@@H]5C[C@@H](O)[C@]5(C)[C@@H](C7=CC(=O)OC7)CC[C@]65O)C4)O[C@@H]3C)O[C@@H]2C)C[C@H](O)[C@@H]1O
active: Potency (7G8) 11200 nM
inactive: activity, negative = inhibition [1, 2] -10.9% | activity, negative = inhibition [1, 3] 10.4% | Potency (3D7) | Potency (AA1029) | Potency (AS120) | Potency (ATS189) | Potency (ATS95) | Potency (C2A) | Potency (CP185) | Potency (CP191) | Potency (CP192) | Potency (CP194) | Potency (CP201) | Potency (CP211) | Potency (CP215) | Potency (CP217) | Potency (CP237) | Potency (CP238) | Potency (CP247)

O=C(/C=C/c1cccc(F)c1)NC1CC1
inactive: activity, negative = inhibition [1, 2] -17.7% | activity, negative = inhibition [1, 3] -9.61% | Potency (3D7) | Potency (7G8) | Potency (AA1029) | Potency (AS120) | Potency (ATS189) | Potency (ATS95) | Potency (C2A) | Potency (CP185) | Potency (CP191) | Potency (CP192) | Potency (CP194) | Potency (CP201) | Potency (CP211) | Potency (CP215) | Potency (CP217) | Potency (CP237) | Potency (CP238) | Potency (CP247)

[O]=[Bi][O]C(=O)[O][Bi]=[O]
inactive: activity, negative = inhibition [1, 2] 3.84% | activity, negative = inhibition [1, 3] -1.66% | Potency (3D7) | Potency (AA1029) | Potency (AS120) | Potency (ATS189) | Potency (ATS95) | Potency (C2A) | Potency (CP185) | Potency (CP191) | Potency (CP192) | Potency (CP194) | Potency (CP201) | Potency (CP211) | Potency (CP215) | Potency (CP217) | Potency (CP237) | Potency (CP238) | Potency (CP247)
active: Potency (7G8) 10000 nM

CCCCCCCCCCCCOCCCN
inactive: activity, negative = inhibition [1, 2] -4.13% | activity, negative = inhibition [1, 3] 8.54% | Potency (3D7) | Potency (7G8) | Potency (AA1029) | Potency (AS120) | Potency (ATS189) | Potency (ATS95) | Potency (C2A) | Potency (CP185) | Potency (CP191) | Potency (CP192) | Potency (CP194) | Potency (CP201) | Potency (CP211) | Potency (CP215) | Potency (CP217) | Potency (CP237) | Potency (CP238) | Potency (CP247)

CN=C1C=CC(=C(c2ccc(N(C)C)cc2)c2ccc(N(C)C)cc2)C=C1
active: Potency ([1]; parasite line A) 562 nM | Potency ([1]; parasite line B) 398 nM | Potency (3D7) 708 nM | Potency (7G8) 282 nM | Potency (AA1029) 708 nM | Potency (AS120) 1000 nM | Potency (ATS189) 447 nM | Potency (ATS95) 1120 nM | Potency (C2A) 447 nM | Potency (CP185) 447 nM | Potency (CP191) 282 nM | Potency (CP192) 849 nM | Potency (CP194) 953 nM | Potency (CP201) 1200 nM | Potency (CP211) 757 nM | Potency (CP215) 953 nM | Potency (CP217) 316 nM | Potency (CP237) 398 nM | Potency (CP238) 562 nM | Potency (CP247) 708 nM

CC1=CC(=C(c2ccc(N)cc2)c2ccc(N)cc2)C=CC1=N
active: Potency ([1]; parasite line A) 1410 nM | Potency ([1]; parasite line B) 1260 nM | Potency (3D7) 891 nM | Potency (7G8) 5010 nM | Potency (AA1029) 2240 nM | Potency (AS120) 2240 nM | Potency (ATS189) 2820 nM | Potency (ATS95) 2820 nM | Potency (C2A) 631 nM | Potency (CP185) 3980 nM | Potency (CP191) 1780 nM | Potency (CP192) 4260 nM | Potency (CP194) 3790 nM | Potency (CP201) 5360 nM | Potency (CP211) 4260 nM | Potency (CP215) 4780 nM | Potency (CP217) 3550 nM | Potency (CP237) 3160 nM | Potency (CP238) 3550 nM | Potency (CP247) 1120 nM

NC(=O)[C@H]1O[C@@H](O)[C@H](O)[C@@H](O)[C@@H]1O
inactive: activity, negative = inhibition [1, 2] 12.1% | activity, negative = inhibition [1, 3] 13.4% | Potency (3D7) | Potency (7G8) | Potency (AA1029) | Potency (AS120) | Potency (ATS189) | Potency (ATS95) | Potency (C2A) | Potency (CP185) | Potency (CP191) | Potency (CP192) | Potency (CP194) | Potency (CP201) | Potency (CP211) | Potency (CP215) | Potency (CP217) | Potency (CP237) | Potency (CP238) | Potency (CP247)

CCCCC[C@H](O)/C=C/[C@@H]1[C@H]2C/C(=C/CCCC(=O)O)O[C@H]2C[C@H]1O
inactive: activity, negative = inhibition [1, 2] -0.331% | activity, negative = inhibition [1, 3] 0.715% | Potency (3D7) | Potency (7G8) | Potency (AA1029) | Potency (AS120) | Potency (ATS189) | Potency (ATS95) | Potency (C2A) | Potency (CP185) | Potency (CP191) | Potency (CP192) | Potency (CP194) | Potency (CP201) | Potency (CP211) | Potency (CP215) | Potency (CP217) | Potency (CP237) | Potency (CP238) | Potency (CP247)
